High-throughput results (PubChem BioAssay)
Most compounds without a hit are left out; they make up all but 3.9% or so of the library.
BoNT-A LC inh2 – blocks Botulinum neurotoxin A light chain protease | multiplex microsphere protease substrate cleavage, flow cytometry | inhibition, % at 10 µM | hit rate 0.17% among 360,000 | AID 588499
BoNT-F LC inh – inhibitors of Botulinum neurotoxin F light chain protease. Multiplex microsphere protease cleavage assay, flow cytometry. inhibition, % at 10 µM. hit rate 0.22% among 360,000. AID 588497; in the data active = inhibition above about 35%, passing the limit was not always enough; inconclusive = no clear call, values can overlap the other calls
Bead autofluor – compound fluorescence in toxin protease inhibitor counterscreen; hit rate 3.1% among 360,000; fluorescence intensity (test concentration not listed); AID 624483; compound autofluorescence counterscreen, microsphere flow cytometry; hits give high values; in the data active = fluorescence intensity above about 16000; inconclusive = no clear call, values can overlap the other calls
Anthrax LF prot – anthrax lethal factor protease inhibition; P15917; multiplex microsphere protease cleavage assay, LF; inhibition, % at 10 µM; hit rate 0.12% among 360,000; AID 588501
SARS 3CLpro inh – SARS-CoV 3CLpro protease inhibition; P0C6X7; AID 1706; inhibition, % at 6 µM; hit rate 0.14% among 290,000; recombinant SARS-CoV 3CLpro, quenched FRET peptide cleavage; in the data active = inhibition above about 12%
VHR inh abs – blocks human VHR1 dual specificity phosphatase. P51452. inhibition, % at 13.3 µM. AID 1654. recombinant VHR phosphatase, pNPP absorbance. hit rate 0.52% among 290,000; in the data active = inhibition above about 50%
Target sequence (P51452 whole entry, looked up): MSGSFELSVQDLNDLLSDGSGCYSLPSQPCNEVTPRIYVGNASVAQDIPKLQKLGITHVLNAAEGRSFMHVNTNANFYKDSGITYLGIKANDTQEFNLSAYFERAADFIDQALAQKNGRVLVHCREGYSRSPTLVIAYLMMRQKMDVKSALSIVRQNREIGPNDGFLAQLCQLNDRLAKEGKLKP
Hits are given with their value; i = inactive; ? = inconclusive; nt = not tested or not shown. Cut-off read from the data, not from the text of the source, unless noted: active = inhibition above about 30%; inconclusive = no clear call, values can overlap the other calls; inactive = below that.

SMILES	BoNT-A LC inh2	BoNT-F LC inh	Bead autofluor	Anthrax LF prot	SARS 3CLpro inh	VHR inh abs
C=CCN(c1ccccc1)S(=O)(=O)c1cccc(C(=O)NCC(c2ccc(OC)cc2)N2CCCCC2)c1 (stereo not drawn)	?	i	i	i	nt	nt
O=S(=O)(Nc1nc(-c2sccc2Cl)cs1)c1cc(Cl)ccc1Cl	i	i	i	i	i	i
O=C(CSc1nnc(-c2ccc(O)cc2)n1Cc1ccco1)N1CCc2ccccc2C1	i	i	16322	i	i	i
Cc1nnc(SCCC(=O)Nc2nc(-c3ccccc3)ns2)s1	i	i	16875	i	i	i
Nc1cc(S(=O)(=O)N2CCOCC2)ccc1N1CCCCC1	i	i	i	i	nt	nt
O=C(c1ccccn1)N1CCN(C(=O)c2ccccn2)CC1	i	i	16386	i	i	i
O=C(Nc1nc(-c2ccccc2)ns1)c1cccs1	i	i	22042	i	i	i
O=C(NCCC(=O)N(Cc1ccco1)Cc1cccs1)c1ccc([N+](=O)[O-])cc1	i	i	i	i	nt	nt
O=C(NCC(=O)N(c1ccccc1)C(C(=O)NC1CCCCC1)c1cccnc1)c1cccs1 (stereo not drawn)	i	i	i	i	i	52.0
COc1ccc(C(=O)OCC(=O)Nc2ccc(OC(F)F)cc2)c(OC)c1	i	i	16151	i	i	i
CCC(CCNC(=O)c1ccccc1)(CCNC(=O)c1ccccc1)[N+](=O)[O-]	i	i	i	i	nt	nt
Cc1cccc(C(=O)NNC(=O)c2ccccc2Br)c1	i	45	i	i	i	i
CC(CC(=O)N(CCC1=CCCCC1)c1c(N)n(Cc2ccccc2)c(=O)[nH]c1=O)c1ccccc1 (stereo not drawn)	i	i	i	i	nt	nt
CCOC(=O)c1cc(C(=O)NCc2ccc(Cl)cc2Cl)nn1C	i	i	i	i	i	i
CCC(C)(C)n1nnnc1C(c1cc2ccc(OC)cc2[nH]c1=O)N1CCc2ccccc21 (stereo not drawn)	?	i	17938	i	i	i
COc1ccc(OC)c(-c2cc(C(=O)Nc3c(C)n(C)n(-c4ccccc4)c3=O)no2)c1	i	i	16603	i	i	i
CC(C)C[C@H]1CNC(=O)C(=O)N1C[C@H](C)NC(=O)Cc1ccccc1	i	i	i	i	i	i
Cc1nc(NC2CCCCC2)c2nnn(Cc3ccccc3Cl)c2n1	i	i	i	i	i	i
CCNC(=O)C1CCCN(C(=O)c2ccc(C#N)cc2)CC1 (stereo not drawn)	i	i	i	i	nt	nt
CCNC(=S)NNC(=O)c1cccn(Cc2ccc(Cl)cc2Cl)c1=O	?	i	22212	i	i	i
CCCCNC(=O)CCn1c(=O)c2ccccc2n(Cc2ccc(Cl)cc2)c1=O	i	i	i	i	i	i
O=C(c1ccco1)N1CCN(S(=O)(=O)Cc2ccc(Cl)cc2)CC1	i	i	i	i	i	i
CN1CCC(OC(=O)c2cccc(Br)c2)CC1	i	i	21018	i	i	i
Cc1cc(NS(=O)(=O)c2ccc(NC(=O)C(C)Oc3ccc(Cl)cc3)cc2)no1 (stereo not drawn)	i	i	17111	i	i	i
CC1=CC2C(C(O)CC3(C)C2CC(C)C32OCOC23COCO3)C2(C)C/C(=C\O)C(=O)C=C12 (stereo not drawn)	i	i	i	i	nt	nt
SMILES	BoNT-A LC inh2	BoNT-F LC inh	Bead autofluor	Anthrax LF prot	SARS 3CLpro inh	VHR inh abs
Cc1ccccc1OCCN1CCCC1	i	?	i	i	i	i
Cc1cccc(NC(=S)NNC(=S)NCc2ccccc2)c1	i	i	22617	i	i	i
C=C(C)CSC1=C(C#N)C(c2ccccc2Cl)CC(=O)N1 (stereo not drawn)	i	i	23035	i	i	i
Cc1cc(C)c2[nH]c(=O)c(CN(CC3CCCO3)S(=O)(=O)c3ccc4c(c3)OCCO4)cc2c1 (stereo not drawn)	i	i	21471	i	i	i
S=C(Nc1ccc(Cl)cc1)N1CCN(C2CCCCC2)CC1	i	i	21880	i	i	i
Cc1cccc(OCc2nnc(SCC(=O)N3CCc4ccccc43)n2C)c1	i	i	24057	i	i	i
COC(=O)c1nn(-c2ccccc2)c(=O)cc1O	i	i	i	i	i	i
COCCNC(=O)c1ccc2c(=O)n(Cc3ccco3)c(SCC(=O)NC3CCCC3)nc2c1	i	i	21828	i	i	i
Cc1ccc(C2CC(=O)c3cnc(N4CCc5ccccc5C4)nc3C2)cc1 (stereo not drawn)	?	i	19424	i	i	i
COc1ccc(-n2c3c(c(=O)[nH]c2=O)C(NC(=O)c2ccncc2)(C(F)(F)F)C(=O)N3)cc1 (stereo not drawn)	i	i	i	i	i	i
O=C(O)COc1ccc(NC(=O)c2ccc3c(c2)C(=O)N(C2CCCCC2)C3=O)cc1	i	i	i	i	i	i
Cc1cc(C(=O)CSc2nnc(N)s2)c(C)n1CCc1ccc(F)cc1	i	i	i	i	i	i
O=c1c2ccccc2[se]n1-c1ccccc1	81.1	38.3	i	i	i	i
CSc1ccc(CNC(=O)C2(C)CCN2C(C)C)cc1 (stereo not drawn)	i	i	i	i	nt	nt
CC(C)c1ccc(C(=O)Nc2ccc(S(=O)(=O)NC3=NCCCCC3)cc2)cc1	i	i	i	i	nt	nt
CCC/C=C/c1ccc(CN2C(CC(C)C)C(=O)N(Cc3cn(CC4CCCCC4)nn3)CCS2(=O)=O)cc1 (stereo not drawn)	i	i	i	i	nt	nt
